From PubChem BioAssay (NCI)
About 83,000 compounds went through this panel and 20% of them were active in at least one assay; those are over-represented in the sample as a whole.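 For each line, cells grew in 96-well plates with the test compound present at a single concentration for 48 hours.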 Calls of active or inactive are those of the source. How the source made its calls: active means growth percent below 10; inactive means the rest.

Legend:
Test in all cases: NCI-60 one-dose screen, 48 h (100 = growth as untreated, 0 = no growth, -100 = all killed)
SK-MEL-2 melanoma = details: 10 µM unless noted
EKVX NSCLC = details: 10 µM unless noted
SN12C renal = details: 10 µM unless noted
UO-31 renal = details: 10 µM unless noted
TK-10 renal = details: 10 µM unless noted
ACHN renal = details: 10 µM unless noted
CAKI-1 renal = details: 10 µM unless noted
A498 renal = details: 10 µM unless noted
CCRF-CEM leukemia = details: 10 µM unless noted
MOLT-4 leukemia = details: 10 µM unless noted
SR leukemia = details: 10 µM unless noted
RPMI-8226 leukemia = details: 10 µM unless noted
OVCAR-8 ovarian = details: 10 µM unless noted
OVCAR-5 ovarian = details: 10 µM unless noted
OVCAR-4 ovarian = details: 10 µM
SK-OV-3 ovarian = details: 10 µM unless noted
IGROV1 ovarian = details: 10 µM unless noted
OVCAR-3 ovarian = details: 10 µM unless noted
HS 578T breast = details: 10 µM unless noted
NCI/ADR-RES ovarian = details: 10 µM unless noted

Measured: growth

C#CCOc1ccc(C2=NN(CC3CC3)C3N=C(Cl)c4ncn(CC5CC5)c4N23)cc1OCC#C (stereo not given)
inactive: SK-MEL-2 melanoma 82.7% | EKVX NSCLC 80.1% | SN12C renal 82.2% | UO-31 renal 46.9% | TK-10 renal 76% | ACHN renal 62% | CAKI-1 renal 43.7% | A498 renal 50.9% | CCRF-CEM leukemia 64.3% | MOLT-4 leukemia 61% | SR leukemia 65.7% | RPMI-8226 leukemia 73.7% | OVCAR-8 ovarian 71.6% | OVCAR-5 ovarian 96.6% | OVCAR-4 ovarian 71.3% | SK-OV-3 ovarian 73.8% | IGROV1 ovarian 67.8% | OVCAR-3 ovarian 90.4% | HS 578T breast 79.4% | NCI/ADR-RES ovarian 85.3%

Cc1nc(Cl)c2c(n1)N(C)c1ccc(Cl)cc1C(C)C2 (stereo not given)
inactive: SK-MEL-2 melanoma 96.1% | EKVX NSCLC 75% | SN12C renal 86.6% | UO-31 renal 70.9% | TK-10 renal 92.9% | ACHN renal 91.7% | CAKI-1 renal 78.8% | A498 renal 81.5% | CCRF-CEM leukemia 90.3% | MOLT-4 leukemia 80.6% | SR leukemia 83.2% | RPMI-8226 leukemia 66.8% | OVCAR-8 ovarian 95.9% | OVCAR-5 ovarian 101% | OVCAR-4 ovarian 83% | SK-OV-3 ovarian 86.3% | IGROV1 ovarian 92.7% | OVCAR-3 ovarian 98.7% | HS 578T breast 42.5% | NCI/ADR-RES ovarian 95.8%

c1ccc(-c2n[nH]c(-c3ccccn3)n2)nc1
inactive: SK-MEL-2 melanoma 108% | EKVX NSCLC 98.5% | SN12C renal 111% | UO-31 renal 93.8% | TK-10 renal 116% | ACHN renal 107% | CAKI-1 renal 81.1% | A498 renal 224% | CCRF-CEM leukemia 103% | MOLT-4 leukemia 128% | SR leukemia 127% | RPMI-8226 leukemia 104% | OVCAR-8 ovarian 107% | OVCAR-5 ovarian 100% | OVCAR-4 ovarian 103% | SK-OV-3 ovarian 108% | IGROV1 ovarian 116% | OVCAR-3 ovarian 144% | HS 578T breast 139% | NCI/ADR-RES ovarian 90.4%

O=C1COCCN1c1ccc(NCc2cn(Cc3cccc4ccccc34)c3ccccc23)cc1
inactive: SK-MEL-2 melanoma 93.4% | EKVX NSCLC 96.6% | SN12C renal 92.6% | UO-31 renal 58% | TK-10 renal 44.4% | ACHN renal 91.4% | CCRF-CEM leukemia 96.9% | MOLT-4 leukemia 92% | SR leukemia 74.5% | RPMI-8226 leukemia 82.1% | OVCAR-8 ovarian 83.4% | OVCAR-5 ovarian 41.7% | OVCAR-4 ovarian 69.8% | SK-OV-3 ovarian 62% | IGROV1 ovarian 27.2% | OVCAR-3 ovarian 87.9% | HS 578T breast 84.3% | NCI/ADR-RES ovarian 78.2%
active: CAKI-1 renal 7.53% | A498 renal -39.1%

O=C(NCCCCCCCNC(=O)OCc1ccc2c(Cl)cc(Cl)c(O)c2n1)OCc1ccc2c(Cl)cc(Cl)c(O)c2n1
active: SK-MEL-2 melanoma -70.6% | EKVX NSCLC -45.8% | SN12C renal -76.5% | UO-31 renal -100% | TK-10 renal -80.7% | ACHN renal -99.9% | CAKI-1 renal -93.4% | A498 renal -80.6% | CCRF-CEM leukemia 4.67% | MOLT-4 leukemia -2.43% | SR leukemia 6.26% | RPMI-8226 leukemia -15.5% | OVCAR-8 ovarian -8.93% | OVCAR-5 ovarian -76.8% | OVCAR-4 ovarian -71.9% | IGROV1 ovarian -86.2% | OVCAR-3 ovarian -87.2% | HS 578T breast -9.29% | NCI/ADR-RES ovarian -29.5%
inactive: SK-OV-3 ovarian 35%

COC(=O)[C@@H](NC(=O)NC(=O)NC(=O)CI)C(C)C
inactive: SK-MEL-2 melanoma 87.4% | EKVX NSCLC 95.7% | SN12C renal 90.1% | TK-10 renal 89.8% | ACHN renal 79.8% | A498 renal 87.9% | MOLT-4 leukemia 10.6% | RPMI-8226 leukemia 74.5% | OVCAR-8 ovarian 90.9% | OVCAR-5 ovarian 90.9% | OVCAR-4 ovarian 72.7% | SK-OV-3 ovarian 80.9% | IGROV1 ovarian 101% | HS 578T breast 86.8% | NCI/ADR-RES ovarian 101%
active: UO-31 renal -15.4% | CAKI-1 renal -61.6% | CCRF-CEM leukemia -32.9% | SR leukemia -46.6% | OVCAR-3 ovarian 7.92%

O=C(Nc1ccc(Cl)c(C(F)(F)F)c1)Nc1ccc(-c2cccnc2)cc1N1CCC(CO)CC1
inactive: EKVX NSCLC 37.2% | SN12C renal 31% | UO-31 renal 21.9% | TK-10 renal 22.2% | ACHN renal 17.3% | CAKI-1 renal 34.3% | A498 renal 14.3% | RPMI-8226 leukemia 12.1% | OVCAR-8 ovarian 26.8% | OVCAR-5 ovarian 39.4% | OVCAR-4 ovarian 43.8% | SK-OV-3 ovarian 32.6% | IGROV1 ovarian 61.4% | OVCAR-3 ovarian 38% | HS 578T breast 34.4% | NCI/ADR-RES ovarian 26.2%
active: SK-MEL-2 melanoma -10.3% | CCRF-CEM leukemia 9.72% | MOLT-4 leukemia 4.83% | SR leukemia 2.35%

O=[N+]([O-])c1cccc(N=NNc2cccc([N+](=O)[O-])c2)c1
active: A498 renal -2.16%
inactive: SK-MEL-2 melanoma 104% | EKVX NSCLC 84.6% | SN12C renal 89.5% | UO-31 renal 80% | TK-10 renal 69.7% | ACHN renal 95.7% | CAKI-1 renal 87.5% | CCRF-CEM leukemia 84.3% | MOLT-4 leukemia 82.7% | SR leukemia 95.1% | RPMI-8226 leukemia 86% | OVCAR-8 ovarian 99.5% | OVCAR-5 ovarian 94.6% | OVCAR-4 ovarian 88.7% | SK-OV-3 ovarian 104% | IGROV1 ovarian 125% | OVCAR-3 ovarian 101% | HS 578T breast 101% | NCI/ADR-RES ovarian 94.4%

COc1ccc(-c2cc(-c3ccccc3)nc(SCCCCCC(=O)NO)n2)cc1
inactive: SK-MEL-2 melanoma 61.4% | EKVX NSCLC 67.5% | SN12C renal 81.4% | UO-31 renal 41.6% | TK-10 renal 34.8% | ACHN renal 48.9% | CAKI-1 renal 33.4% | A498 renal 57.1% | CCRF-CEM leukemia 13.8% | SR leukemia 21.9% | RPMI-8226 leukemia 21.2% | OVCAR-8 ovarian 36.1% | OVCAR-5 ovarian 41.4% | OVCAR-4 ovarian 80.1% | SK-OV-3 ovarian 50.3% | IGROV1 ovarian 51.7% | OVCAR-3 ovarian 65% | HS 578T breast 56% | NCI/ADR-RES ovarian 56.9%
active: MOLT-4 leukemia 9.24%

CC(C)C1=NOC(=O)C1=Cc1cn(-c2ccccc2)nc1-c1cccc([N+](=O)[O-])c1
active: CCRF-CEM leukemia 2.68% | MOLT-4 leukemia 3.44% | SR leukemia -20.9% | RPMI-8226 leukemia -26.8%
inactive: SK-MEL-2 melanoma 101% | EKVX NSCLC 99.3% | SN12C renal 78.3% | UO-31 renal 74.3% | TK-10 renal 89.5% | ACHN renal 99.2% | CAKI-1 renal 64.6% | A498 renal 76.3% | OVCAR-8 ovarian 58% | OVCAR-5 ovarian 106% | OVCAR-4 ovarian 103% | SK-OV-3 ovarian 117% | IGROV1 ovarian 70.4% | OVCAR-3 ovarian 89.3% | HS 578T breast 29.7% | NCI/ADR-RES ovarian 97%

CCOC(=O)/C(C#N)=C(\C)CCc1ccccc1
inactive: SK-MEL-2 melanoma 106% | EKVX NSCLC 105% | SN12C renal 118% | UO-31 renal 99.6% | TK-10 renal 140% | ACHN renal 101% | CAKI-1 renal 80.9% | A498 renal 77.9% | CCRF-CEM leukemia 102% | MOLT-4 leukemia 153% | SR leukemia 153% | RPMI-8226 leukemia 61.1% | OVCAR-8 ovarian 103% | OVCAR-5 ovarian 108% | OVCAR-4 ovarian 58.9% | SK-OV-3 ovarian 125% | IGROV1 ovarian 81.2% | OVCAR-3 ovarian 118% | HS 578T breast 98.7% | NCI/ADR-RES ovarian 98.8%

Nc1nc(Cl)c2ncn(Cc3cc4c(cc3I)OCO4)c2n1
inactive: SK-MEL-2 melanoma 57.1% | EKVX NSCLC 95.8% | SN12C renal 33% | UO-31 renal 34.7% | TK-10 renal 23.6% | ACHN renal 56.7% | CAKI-1 renal 47.5% | A498 renal 61.8% | CCRF-CEM leukemia 26.3% | MOLT-4 leukemia 52.6% | RPMI-8226 leukemia 34.8% | OVCAR-8 ovarian 60.7% | OVCAR-5 ovarian 72.8% | OVCAR-4 ovarian 79.7% | SK-OV-3 ovarian 58.7% | IGROV1 ovarian 83.2% | OVCAR-3 ovarian 41.9% | HS 578T breast 81.2% | NCI/ADR-RES ovarian 58%
active: SR leukemia 9.76%

CCn1cc(-c2ccnc(NCCNS(=O)(=O)c3cccc4ccccc34)c2)c(-c2cccc(O)c2)n1
inactive: SK-MEL-2 melanoma 111% | EKVX NSCLC 96.9% | SN12C renal 96.7% | UO-31 renal 90.3% | TK-10 renal 114% | ACHN renal 100% | CAKI-1 renal 102% | A498 renal 91.5% | CCRF-CEM leukemia 95% | MOLT-4 leukemia 93.1% | SR leukemia 74.9% | RPMI-8226 leukemia 74% | OVCAR-8 ovarian 101% | OVCAR-5 ovarian 123% | OVCAR-4 ovarian 99.9% | SK-OV-3 ovarian 106% | IGROV1 ovarian 91.5% | OVCAR-3 ovarian 100% | HS 578T breast 95.3% | NCI/ADR-RES ovarian 102%

CS(=O)(=O)c1cccnn1
inactive: SK-MEL-2 melanoma 98.8% | EKVX NSCLC 76.9% | SN12C renal 89.1% | UO-31 renal 79.9% | TK-10 renal 109% | ACHN renal 97.7% | CAKI-1 renal 73.6% | A498 renal 66.7% | CCRF-CEM leukemia 84.9% | MOLT-4 leukemia 132% | SR leukemia 167% | RPMI-8226 leukemia 97% | OVCAR-8 ovarian 106% | OVCAR-5 ovarian 81.1% | OVCAR-4 ovarian 80.9% | SK-OV-3 ovarian 116% | IGROV1 ovarian 78% | OVCAR-3 ovarian 103% | HS 578T breast 89.2% | NCI/ADR-RES ovarian 96%

CCOC(=O)CC(c1ccccc1)C(C#N)c1ccccc1 (stereo not given)
inactive: SK-MEL-2 melanoma 106% | EKVX NSCLC 87.5% | SN12C renal 109% | UO-31 renal 84% | TK-10 renal 101% | ACHN renal 103% | CAKI-1 renal 87.1% | A498 renal 91.3% | CCRF-CEM leukemia 98.9% | MOLT-4 leukemia 88.8% | SR leukemia 97.3% | RPMI-8226 leukemia 91.3% | OVCAR-8 ovarian 99.2% | OVCAR-5 ovarian 110% | OVCAR-4 ovarian 98.7% | SK-OV-3 ovarian 95.1% | IGROV1 ovarian 108% | OVCAR-3 ovarian 98.9% | HS 578T breast 89.4% | NCI/ADR-RES ovarian 109%
